Results published in PubChem BioAssay.
Potency and affinity values are given separately. The source made the active and inactive calls. Cut-off not given; nearly all actives show IC50 up to about 0.91 µM.

The compounds below were run against Calcium-dependent protein kinase 4 (Plasmodium falciparum (isolate 3D7)) (UniProt Q8IBS5) (assay: PfCDPK4 kinase inhibitors, biochemical, TCAMS library (AID 1159588)). Conditions: recombinant PfCDPK4, Kinase-Glo ATP depletion luminescence.
Sequence of Calcium-dependent protein kinase 4 (Plasmodium falciparum (isolate 3D7)) (Q8IBS5 whole entry, looked up): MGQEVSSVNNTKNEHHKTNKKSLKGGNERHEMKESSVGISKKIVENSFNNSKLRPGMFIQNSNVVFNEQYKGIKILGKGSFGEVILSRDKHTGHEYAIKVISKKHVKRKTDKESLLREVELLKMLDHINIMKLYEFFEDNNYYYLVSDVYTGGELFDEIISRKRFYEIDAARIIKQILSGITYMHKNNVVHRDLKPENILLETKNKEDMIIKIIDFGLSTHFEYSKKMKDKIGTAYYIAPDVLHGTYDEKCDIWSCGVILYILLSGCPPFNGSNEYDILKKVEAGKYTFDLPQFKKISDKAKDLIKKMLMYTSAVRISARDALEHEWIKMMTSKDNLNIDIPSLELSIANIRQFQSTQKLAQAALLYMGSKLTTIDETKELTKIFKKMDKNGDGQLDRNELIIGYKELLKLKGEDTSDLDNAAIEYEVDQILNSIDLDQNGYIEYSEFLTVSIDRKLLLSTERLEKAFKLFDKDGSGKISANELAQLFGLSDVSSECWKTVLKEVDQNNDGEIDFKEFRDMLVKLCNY

outcome, inactive:
CC1(CCCCN2CCC(Oc3ccc(F)cc3F)CC2)C(=O)Nc2ccccc21 (stereo not given)
c1cc(CNC2CCCC2)cc(-c2ccc(CNc3ccc4ncccc4c3)cc2)c1
O=S(=O)(c1cc2ccccc2s1)N(CCC(O)(C(F)(F)F)C(F)(F)F)Cc1cccc(O)c1
CCC(C)CN1CCN(c2ccc(NC(=O)c3cccs3)cc2)CC1C (stereo not given)
COc1ccc(Nc2nccc(N3CCC(NC(=O)C(C)c4ccc(Cl)cc4)C3)n2)cc1 (stereo not given)
O=C(/C=C/c1ccc(Cl)c(Cl)c1)NCCCCN1CCC(c2c[nH]c3ccccc23)CC1
N#Cc1cccc(NC(=O)Nc2ccc(-c3ccc(-c4nc5ccc(C(F)(F)F)cc5[nH]4)cc3)cc2)c1
CCOc1ccc(-c2nonc2NC(=O)c2ccc(OC(C)C)cc2)cc1OCC
COc1ccccc1NC(=O)OC(COc1ccc(N)cc1)CN1CC=C(c2ccccc2)CC1 (stereo not given)
CCCCN1C(=O)C(c2ccccc2)(c2ccccc2)N=C1N
O=C(Nc1ccc(OC2CCN(Cc3ccc(F)cc3)C2)c(Cl)c1)c1ccc(F)cc1 (stereo not given)
COc1cccc(Nc2c(C(N)=O)cnc3ccc(-c4ccc(S(C)=O)cc4)cc23)c1 (stereo not given)
CN(Cc1ccccc1)C1CCCN(c2cc(NC(=O)c3cccs3)ccn2)C1 (stereo not given)
C[C@H](Cc1ccc(S(=O)(=O)c2ccc(C[C@@H](C)NC[C@H](O)c3cccc(Cl)c3)cc2)cc1)NC[C@H](O)c1cccc(Cl)c1
O=C(Nc1ccc(-c2ccccc2)s1)N[C@H]1CCN(Cc2ccc(OCCCN3CCCCC3)cc2)C1
COc1cc(Nc2nc(N)c3cc(OC)c(OC)cc3n2)cc(OC)c1
O=c1cc(NCCCNCc2ccc(C(F)(F)F)s2)[nH]c2ccccc12
Cc1cc(NC(=O)c2sc3ccccc3c2O)no1
Nc1nccc2ccc(-c3ccsc3)cc12
COc1cc2nc(NCCC(C)C)n3nc(-c4ccccc4)nc3c2cc1OC
COc1ccc2nccc([C@@H](O)CN3CCC(NCc4cc5c(F)ccc(F)c5[nH]4)CC3)c2c1
CCCN(CC)CCOC(=O)c1ccccc1
C[C@H](Nc1nc(C(Oc2ccccc2)c2ccccc2)nc2[nH]ncc12)c1ccccc1 (stereo not given in full)
Cc1ccc(O)cc1C[C@@H]1C(=O)CC[C@@]2(C)[C@H]1CC[C@]2(C)O
Cc1ccc2c(NN=Cc3ccc(Cl)cc3)cc(C)nc2c1
COC(=O)c1cccc(CNCc2cccc(-c3ccc(-c4nc5ccccc5[nH]4)cc3)c2)c1
COc1cc2nc(Nc3ccc(C)cc3)nc(Nc3ccc(C)cc3)c2cc1OC
Cc1cc(NCc2ccccc2)nc2cc(O)ccc12
Cn1cccc1C(=O)C(=O)Nc1cccc(-c2ccc(-c3nc4ccc(C(F)(F)F)cc4[nH]3)cc2)c1
O=C(N[C@@H](Cc1ccccc1)[C@H](O)CNC1CCCCC1)c1cc(C2CCCC2)cc(N2CCCC2=O)c1
COc1ccc(C2=CCN(c3ccc(Cl)c(Cl)c3)C2=O)cc1OCCN1CCCCC1
CCCCCN1CCCC1CNS(=O)(=O)c1ccc(C(=O)Nc2ccc(C(F)(F)F)cc2)cc1 (stereo not given)
Cc1nc2ccccc2c(=O)n1N=Cc1ccccc1[N+](=O)[O-]
Cc1cc(NN=Cc2ccccc2)c2cc(C(F)(F)F)ccc2n1
Cc1cc(Cl)c(S(=O)(=O)NC2CCCC2)cc1OCC(=O)NC1CCCCC1
O=C(Nc1ccc2c(c1)CCC2)c1cccc(N2CCN(c3ccncc3)CC2)c1
O=C(Nc1ccc(-c2cccc(-c3nc4ccc(C(F)(F)F)cc4[nH]3)c2)cc1)c1ccncc1
COc1ccc(-c2c(-c3ccc(OCc4ccccc4)cc3O)n[nH]c2C(F)(F)F)cc1
CCCCCN1CCCN(Cc2cccc(NC(=O)c3ccc(Cl)c(Cl)c3)c2)CC1
Cc1cccc(C)c1C1CCN(C2CCC(NC(=O)/C=C/c3ccccc3)CC2)CC1 (stereo not given)
